Data taken from PubChem BioAssay (NCI).
About 83,000 compounds went through this panel and 20% of them were active in at least one assay; those are over-represented in the sample as a whole.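 Note: values are percent growth. 100 is the growth of untreated cells, values between 100 and 0 indicate rising inhibition; between -100 and 0 indicates cell death.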 Active and inactive are the calls of the source. Rule for the calls: active = growth percent below 10; inactive = the rest.

How the values were obtained:
Assay in all cases: NCI-60 one-dose screen, 48 h (100 = growth as untreated, 0 = no growth, -100 = all killed)
Details in all cases: 10 µM unless noted
[1] = tested on: NCI-H23 lung
[2] = tested on: NCI-H226 lung
[3] = tested on: NCI-H322M lung
[4] = tested on: HOP-62 NSCLC
[5] = tested on: NCI-H460 lung
[6] = tested on: NCI-H522 lung
[7] = tested on: A549/ATCC NSCLC
[8] = tested on: 786-0 renal
[9] = tested on: COLO 205 colon
[10] = tested on: DU-145 prostate
[11] = tested on: MALME-3M melanoma
[12] = tested on: MDA-MB-231 breast
[13] = tested on: RXF 393 renal
[14] = tested on: SF-268 CNS
[15] = tested on: SF-295 CNS
[16] = tested on: SF-539 CNS
[17] = tested on: UACC-257 melanoma
[18] = tested on: M14 melanoma

Measured: growth

CNC(=O)c1c(NC(=O)c2cccc(C(F)(F)F)c2)sc2c1CCC(=O)C2
inactive: [3] 15.4% | [4] 13.6% | [5] 10% | [7] 13.6% | [8] 13.3% | [10] 23.9% | [14] 21.7%
active: [1] -1.79% | [2] 1.92% | [6] -28.3% | [9] -31.7% | [11] -28.9% | [12] -41.2% | [13] -18.9% | [15] -10.4% | [16] -30% | [17] -11% | [18] -10.9%

COc1ccccc1CNCCCN1C(=O)c2ccc3c4c(ccc(c24)C1=O)C(=O)N(CCCNCCCN)C3=O
active: [1] -63.4% | [3] 1.95% | [5] -26.5% | [6] -75.6% | [7] 9.81% | [9] -87.8% | [10] -1.55% | [11] -41.9% | [13] -36.9% | [14] -0.397% | [16] 8.47% | [17] -74.4% | [18] -44.1%
inactive: [2] 38.7% | [4] 11.6% | [8] 11% | [12] 12.2% | [15] 14.5%

CCCCCCCCOC(=O)C(C)OC(=O)OCCOCCOC(=O)OC(C)C(=O)OCCCCCCCC (stereo not drawn)
inactive: [1] 113% | [2] 102% | [3] 92.4% | [4] 105% | [5] 107% | [6] 114% | [7] 102% | [8] 104% | [9] 119% | [10] 104% | [11] 89.3% | [12] 107% | [13] 110% | [14] 103% | [15] 93.6% | [16] 109% | [17] 107% | [18] 96.5%

CCCCCCCCCCCCNC(=O)N[C@H](C(=O)N[C@H]1/C=C/OCCNC(=O)/C=C/[C@H](C(C)C)NC1=O)C(C)C
active: [2] -3.01%
inactive: [1] 60.4% | [3] 97.1% | [4] 76.7% | [5] 82.6% | [6] 47.6% | [7] 94.7% | [8] 99.8% | [9] 103% | [10] 66.9% | [11] 71% | [12] 81.2% | [13] 83.6% | [14] 46.2% | [15] 95.2% | [16] 54.6% | [17] 93.1% | [18] 87.2%

COc1ccc(-c2cnnn2-c2nonc2-n2cccc2)cc1
inactive: [2] 23.6% | [3] 49.6% | [4] 27.2% | [7] 26% | [8] 36.6% | [11] 47.8% | [12] 33.5% | [14] 35.1% | [17] 65.6%
active: [1] 3.55% | [5] 7.52% | [6] -4.72% | [9] -43.1% | [10] 9.22% | [13] -18.3% | [15] -17.2% | [16] -13.9% | [18] -2.06%

Clc1cc2nc(-c3ccccc3)c(-c3ccccc3)nc2cc1Cl
inactive: [1] 79.6% | [2] 89.7% | [3] 106% | [4] 89.9% | [5] 94.8% | [6] 86.1% | [7] 100% | [8] 103% | [9] 115% | [10] 103% | [11] 85.8% | [12] 88% | [13] 110% | [14] 105% | [15] 98.7% | [16] 97.3% | [17] 111% | [18] 85.9%

CCNC(=O)c1ccc2c(c1)nc(-c1ccc(Cl)cc1)n2-c1cc(C(C)(C)C)[nH]n1
inactive: [1] 60% | [2] 46.9% | [3] 70.9% | [4] 47.3% | [5] 36.7% | [6] 32.3% | [7] 48.6% | [8] 27.7% | [9] 51.8% | [10] 71.4% | [11] 34.9% | [12] 64.3% | [13] 36.2% | [14] 51.6% | [15] 16.4% | [16] 32.6% | [17] 79.1% | [18] 18.1%

CC1(C)CN(CCNc2nccc(-c3c(-c4cccc(O)c4)nc4sccn34)n2)S(=O)(=O)N1
active: [11] 5.36% | [18] -1.68%
inactive: [1] 70% | [2] 87.5% | [3] 54.2% | [4] 89.1% | [5] 50.6% | [6] 65.1% | [7] 117% | [8] 50.6% | [9] 32.1% | [10] 67.9% | [12] 53.8% | [13] 57.1% | [14] 84% | [15] 92.9% | [16] 87.2% | [17] 46.8%

COc1cccc(-c2nc3sccn3c2-c2ccnc(NCCN3CCCN(C)S3(=O)=O)n2)c1
inactive: [1] 104% | [2] 78.9% | [3] 91.4% | [4] 111% | [5] 69.5% | [6] 95.9% | [7] 91.7% | [8] 73.3% | [9] 45.8% | [10] 74.2% | [11] 39.6% | [12] 84.9% | [13] 74.6% | [14] 103% | [15] 96.8% | [16] 92.5% | [17] 84.7% | [18] 29.2%

CN1CCCN(CCNc2nccc(-c3c(-c4cccc(O)c4)nc4sccn34)n2)S1(=O)=O
inactive: [1] 67.1% | [2] 72.4% | [3] 47.9% | [4] 84.4% | [5] 40.2% | [6] 59.3% | [7] 45.8% | [8] 42.2% | [9] 29.3% | [10] 54.7% | [12] 44.9% | [13] 41.3% | [14] 71.5% | [15] 57.8% | [16] 57.8% | [17] 36.8%
active: [11] 9.87% | [18] -0.122%

COc1cc(-c2nc(-c3ccc(-c4nc5ccc(F)cc5[nH]4)cc3)no2)cc(OC)c1OC
inactive: [1] 30.4% | [2] 29.2% | [3] 90.7% | [4] 26.5% | [5] 43.2% | [6] 18.2% | [7] 42.8% | [8] 46.4% | [9] 60.4% | [10] 68.5% | [11] 46% | [14] 35.8% | [15] 22.5% | [16] 33.9% | [17] 80.1% | [18] 43.6%
active: [12] 9.59% | [13] -3.77%

Nc1c(Br)cc2c(c1Br)Cc1cc(Cl)ccc1-2
inactive: [1] 89.2% | [2] 78.6% | [3] 89.2% | [4] 83.4% | [5] 99.7% | [6] 102% | [7] 95.8% | [8] 108% | [9] 106% | [10] 112% | [11] 109% | [12] 70% | [13] 106% | [14] 107% | [15] 87.8% | [16] 89.5% | [17] 111% | [18] 106%

COc1cc(CN(c2ccc(C)cc2)C2OC(=O)c3ccccc32)cc(OC)c1OC (stereo not drawn)
inactive: [1] 29% | [2] 20.1% | [3] 60.2% | [4] 24.8% | [5] 18.4% | [6] 31.7% | [7] 30.5% | [8] 28.9% | [10] 25% | [11] 63.4% | [12] 64.6% | [13] 22.3% | [14] 34.1% | [15] 16.8% | [17] 94.2%
active: [9] -45.5% | [16] 5.91% | [18] -10%

COc1cc(NC(=O)CSc2nc3ccc(Cl)cc3c(=O)n2Cc2ccccc2)cc(OC)c1OC
active: [16] -6.78%
inactive: [1] 76.8% | [2] 46.4% | [3] 82.3% | [4] 91.3% | [5] 64.7% | [6] 57.7% | [7] 67.3% | [8] 58.5% | [9] 83.2% | [10] 72% | [11] 61.2% | [12] 44.6% | [13] 30.7% | [14] 59.3% | [15] 84.1% | [17] 70% | [18] 73.4%

CCc1c(C)c2ccc(O)c(-c3cc(-c4ccccc4)c(C#N)c(=O)[nH]3)c2oc1=O
inactive: [1] 89% | [2] 83.8% | [3] 95% | [4] 89.4% | [5] 112% | [6] 109% | [7] 90% | [8] 105% | [9] 115% | [10] 96.7% | [11] 107% | [12] 72.6% | [13] 99.2% | [14] 108% | [15] 97.4% | [16] 113% | [17] 123% | [18] 102%

O=C1OCC2=C1C(c1ccccc1)c1cc3c(cc1N2CCO)CCC3 (stereo not drawn)
active: [1] -0.519% | [5] -37.3% | [6] -31.4% | [8] 8.65% | [9] -81.7% | [10] 2.03% | [15] -21.8% | [16] -50.5% | [18] -15.1%
inactive: [2] 27% | [3] 34.2% | [4] 20.9% | [7] 34.6% | [11] 50.2% | [12] 16.4% | [13] 11% | [14] 39.2% | [17] 61.7%
